Compounds with a hit are over-represented: about 1.5% of the library has one in this group of screens.
FEN1 inhibitor: qHTS Assay for the Inhibitors of Human Flap endonuclease 1 (FEN1); P39748; Recombinant FEN1 flap cleavage, fluorescence, 15 min; Potency, µM (doses to about 114 µM), most hits filed as inhibitors; actives 0.35% (n = 390,000); further: nearly all actives have a fitted effect of over 65% in size
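Nuclease activity of 10 nM FEN1 was measured after 15 min of room-temperature exposure to titrated compounds, by adding 50 nM flap substrate and reading plates at 0 and 15 min.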
WRN helicase inh: qHTS for Inhibitors of WRN Helicase. Bifunctional 3'-5' exonuclease/ATP-dependent helicase WRN (Homo sapiens), Q14191. WRN helicase unwinding, fluorescent forked duplex, kinetic. Potency, µM (highest dose often 114 µM), usual class: inhibitors. actives 0.46% (n = 360,000); further: nearly all actives have a fitted effect of over 55% in size
Target sequence (Q14191 whole entry, looked up): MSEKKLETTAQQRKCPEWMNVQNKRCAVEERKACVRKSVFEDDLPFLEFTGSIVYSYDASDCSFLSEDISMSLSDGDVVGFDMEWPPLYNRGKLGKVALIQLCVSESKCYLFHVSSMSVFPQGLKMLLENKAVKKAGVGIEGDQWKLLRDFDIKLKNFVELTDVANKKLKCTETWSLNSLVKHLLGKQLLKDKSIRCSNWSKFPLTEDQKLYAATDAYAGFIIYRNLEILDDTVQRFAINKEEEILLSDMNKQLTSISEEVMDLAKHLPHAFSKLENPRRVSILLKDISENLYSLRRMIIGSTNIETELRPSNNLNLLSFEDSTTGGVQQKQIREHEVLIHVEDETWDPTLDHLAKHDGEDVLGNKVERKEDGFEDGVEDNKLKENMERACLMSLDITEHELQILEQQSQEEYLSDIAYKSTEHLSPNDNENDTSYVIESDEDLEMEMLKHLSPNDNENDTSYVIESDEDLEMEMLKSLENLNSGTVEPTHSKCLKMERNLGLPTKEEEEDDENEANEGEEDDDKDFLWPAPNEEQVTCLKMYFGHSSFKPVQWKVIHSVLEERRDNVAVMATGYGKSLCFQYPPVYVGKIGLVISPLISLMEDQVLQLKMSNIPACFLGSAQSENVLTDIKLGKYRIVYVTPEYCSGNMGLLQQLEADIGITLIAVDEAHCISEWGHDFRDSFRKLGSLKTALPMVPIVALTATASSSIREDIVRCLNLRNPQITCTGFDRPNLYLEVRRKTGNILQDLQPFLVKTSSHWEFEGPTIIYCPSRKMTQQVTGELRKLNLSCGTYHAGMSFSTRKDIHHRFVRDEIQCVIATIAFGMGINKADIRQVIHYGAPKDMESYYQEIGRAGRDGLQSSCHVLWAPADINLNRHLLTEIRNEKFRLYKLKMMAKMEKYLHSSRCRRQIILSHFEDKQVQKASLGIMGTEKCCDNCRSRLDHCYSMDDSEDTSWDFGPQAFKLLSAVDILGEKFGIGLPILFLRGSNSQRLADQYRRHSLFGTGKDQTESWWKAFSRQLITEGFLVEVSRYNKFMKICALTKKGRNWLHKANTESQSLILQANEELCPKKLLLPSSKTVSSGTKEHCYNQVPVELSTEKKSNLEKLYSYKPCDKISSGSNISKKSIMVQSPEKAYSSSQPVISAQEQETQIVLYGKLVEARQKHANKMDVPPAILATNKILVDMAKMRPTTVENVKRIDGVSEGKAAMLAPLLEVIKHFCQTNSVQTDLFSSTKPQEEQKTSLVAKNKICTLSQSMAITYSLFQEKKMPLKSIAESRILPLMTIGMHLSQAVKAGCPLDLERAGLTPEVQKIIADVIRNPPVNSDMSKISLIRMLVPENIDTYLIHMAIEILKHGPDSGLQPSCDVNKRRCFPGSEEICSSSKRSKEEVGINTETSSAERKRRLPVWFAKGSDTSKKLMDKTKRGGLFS
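Kinetic red-fluorescence monitoring (525/598 nm) tracks WRN helicase activity after 100 nM fluorophore-quencher forked duplex and 2 mM ATP are added to 20 nM enzyme pretreated 15 min at room temperature with compound.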
Tb PGK inh: qHTS Assay to Find Inhibitors of Phosphoglycerate Kinase; Phosphoglycerate kinase, glycosomal (Trypanosoma brucei brucei), P07378; PGK/GAPDH coupled, Kinase-Glo luminescence, 60 min; Potency, µM (doses to about 57.5 µM), usual class: inhibitors; actives 0.043% (n = 380,000); AID 602233, 2012; further: nearly all actives have a fitted effect of over 60% in size
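Recombinant glycosomal PGK reaction used 1,3-bisphosphoglycerate generated in-well by GAPDH (100nM final) in 100mM TEA pH 7.6, 5mM MgCl2, 0.01% Tween-20. After 60 minutes at room temperature, ATP was read by Kinase-Glo Plus luminescence end-point.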
TDP1 inh: qHTS Assay for Inhibitors of Tyrosyl-DNA Phosphodiesterase (TDP1); Tyrosyl-DNA phosphodiesterase 1 (Homo sapiens), Q9NUW8; recombinant TDP1, AlphaScreen DNA substrate cleavage; Potency, µM (doses to about 130 µM), most hits filed as inhibitors; actives 0.28% (n = 350,000); AID 485290, 2010; further: nearly all actives have a fitted effect of over 40% in size
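E. coli-derived human Tdp1, 1 nM final. Cpd preinc 15 min RT; substrate 15 nM final, 5 min RT; AS bead mix 10 ug/ml final, 10 min RT. Signal loss = tyrosine-FITC cleavage. No-enzyme wells = max signal.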
Tb PFK inh: qHTS Assay to Find Inhibitors of T. brucei phosphofructokinase; Potency, µM (top dose mostly 57.5 µM), usual class: inhibitors; ATP-dependent 6-phosphofructokinase (Trypanosoma brucei brucei), O15648; T. brucei PFK, ADP-Glo luminescence; actives 0.17% (n = 330,000); AID 485367, 2010; further: nearly all actives have a fitted effect of over 60% in size
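PFK 1.25 nM, F6P 0.5 mM, ATP 0.1 mM, 0.1 M TEA pH 8.0, 5 mM MgCl2, 0.01% Tween20, 0.1% BSA; 45 min RT. ADP-Glo readout. qHTS titration up to 57 uM; curves fitted, compounds curve-classed.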
PI5P4K alpha inh: qHTS for Inhibitors of phosphatidylinositol 5-phosphate 4-kinase (PI5P4K); Phosphatidylinositol 5-phosphate 4-kinase type-2 alpha (Homo sapiens), P48426; PI5P4Kalpha enzyme, ADP-Glo luminescence, 60 min; stronger effect = lower value; max response, %; actives 1.2% (n = 330,000); AID 652105, 2013; active means max response of -50% or lower; inconclusive means between -30% and -50%; inactive means -30% or higher; further: value at the top dose of about 77 µM
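Controls without substrate or without enzyme flank wells where PI5P4Kalpha converts substrate using 5 microM ATP (final). Incubation lasts 60 minutes at room temperature; ADP formed is read by ADP-Glo luminescence.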
Of the large screens only hits and unclear results are named; the others gave an inactive call. Unless noted, the call rests on the fitted dose curve; in most records, active means well fitted curve in the direction sought with a large enough effect; inconclusive means small, poorly fitted or top-dose-only effect, or another doubt; inactive means no such curve, though single readings can be large; an effect the other way counts as inactive or inconclusive.

CC[C@H](C)[C@H](NC(=O)[C@H](Cc1cnc[nH]1)NC(=O)[C@@H](NC(=O)[C@H](CCCNC(=N)N)NC(=O)[C@H](CCCCN)NC(=O)[C@H](CCCNC(=N)N)NC(=O)[C@H](CCCCN)NC(=O)[C@@H](N)CC(N)=O)[C@@H](C)CC)C(=O)NCC(=O)N1CCC[C@H]1C(=O)NCC(=O)N[C@@H](CCCNC(=N)N)C(=O)N[C@@H](C)C(=O)N[C@@H](Cc1ccccc1)C(=O)N[C@@H](Cc1ccc(O)cc1)C(=O)N[C@H](C(=O)N[C@H](C(=O)N[C@@H](CCCCN)C(=O)N[C@@H](CC(N)=O)C(=O)N[C@H](C(=O)N[C@H](C(=O)NCC(=O)N[C@H](C(=O)N[C@H](C(=O)N[C@@H](CS)C(=O)O)[C@@H](C)CC)[C@@H](C)O)[C@@H](C)CC)[C@@H](C)CC)[C@@H](C)O)[C@@H](C)O	none (no result: FEN1 inhibitor, WRN helicase inh, Tb PGK inh, Tb PFK inh, PI5P4K alpha inh)
CC1OC(OC2C(Oc3c(-c4ccc(O)cc4)oc4cc(O)cc(O)c4c3=O)OC(COC3O[C@@H](C)[C@H](O)[C@@H](O)C3O)C(O)C2O)C(O)C(O)C1O (some centres undefined)	none (no result: TDP1 inh)
N#Cc1nc(NCCO)nc(Nc2ccccc2)n1	none (no result: FEN1 inhibitor, WRN helicase inh, Tb PGK inh, Tb PFK inh, PI5P4K alpha inh)
Cc1nc2nc(SCC(=O)NC(C)c3ccccc3)nn2c(C)c1Cc1c(F)cccc1Cl (centres undefined)	none (no result: WRN helicase inh, Tb PFK inh, PI5P4K alpha inh)
C=CCNc1nc(C(=O)OCC(=O)c2ccc(F)cc2)cs1	PI5P4K alpha inh inconclusive (no result: TDP1 inh)
O=C(NCc1ccco1)c1cc2c(s1)CSC2	FEN1 inhibitor 50µM, WRN helicase inh 18µM, Tb PGK inh inconclusive, Tb PFK inh inconclusive (no result: TDP1 inh, PI5P4K alpha inh)
COc1ccc(S(=O)(=O)Nc2ccc(O)c3ccccc23)cc1	FEN1 inhibitor inconclusive, WRN helicase inh 79µM
Cc1ccc(NC(=O)c2ccc3nc[nH]c3c2)nc1	TDP1 inh 35µM, PI5P4K alpha inh inconclusive
COc1ccc(OC)c(NC(=O)COC(=O)CNC(=O)c2ccc(OC)c(OC)c2)c1	none
COc1cc(OC)c(OC)cc1/C=C/c1ccc2ccccc2n1	none (no result: WRN helicase inh, Tb PGK inh, TDP1 inh, Tb PFK inh, PI5P4K alpha inh)
Cc1cc(C)n2c(SCC(O)=C(C#N)c3nc4ccccc4[nH]3)nnc2n1	FEN1 inhibitor inconclusive, WRN helicase inh inconclusive, PI5P4K alpha inh -74 (no result: TDP1 inh, Tb PFK inh)
Oc1c(Br)cc(/C=N/Nc2ccc(Cl)nn2)cc1Br	FEN1 inhibitor inconclusive, WRN helicase inh 45µM, PI5P4K alpha inh -93 (no result: TDP1 inh)
Nc1[nH]c(=S)nc2nnsc12	none (no result: WRN helicase inh, Tb PGK inh, TDP1 inh, Tb PFK inh, PI5P4K alpha inh)
CCOc1ccccc1NC(=O)c1cc2cc3cc(C)ccc3nc2s1	none (no result: WRN helicase inh, Tb PFK inh, PI5P4K alpha inh)
COc1ccccc1-c1cncnc1-n1ccnc1	TDP1 inh 22µM (no result: FEN1 inhibitor, WRN helicase inh, Tb PGK inh, Tb PFK inh, PI5P4K alpha inh)
O=C(N/N=C/c1ccc(OC(=O)c2ccccc2)cc1)c1cccnc1	WRN helicase inh 56.2µM, Tb PGK inh inconclusive, Tb PFK inh inconclusive (no result: TDP1 inh)
Cc1ccc(S(=O)(=O)N2CN(Cc3ccco3)c3nc4ccccc4nc32)cc1	none
COc1cc(/C=C2\C(=O)ON=C2c2ccccc2)cc(Cl)c1O	WRN helicase inh inconclusive, PI5P4K alpha inh -67
COc1ccc2c(=O)c3c(=O)n(Cc4ccco4)c(-c4ccco4)nc3oc2c1	FEN1 inhibitor inconclusive, WRN helicase inh 45µM, TDP1 inh 45µM (no result: PI5P4K alpha inh)
CNc1ccc(/C=C2\C=Cc3ccccc32)cc1Cl	none (no result: WRN helicase inh, Tb PGK inh, TDP1 inh, Tb PFK inh, PI5P4K alpha inh)
CCOC(=O)c1sc(N2C(=O)C(O)=C(C(=O)c3ccc(C)o3)C2c2cccc([N+](=O)[O-])c2)nc1C (centres undefined)	PI5P4K alpha inh -51
COc1cc(/C=C2\SC(=Nc3ccccc3OC)NC2=O)ccc1O	FEN1 inhibitor inconclusive, PI5P4K alpha inh inconclusive
Oc1c(Br)cc(Br)cc1/C=N/Nc1ccc(Cl)nn1	none (no result: TDP1 inh)
O=C(O)c1cccc(NC2=C(Cl)C(=O)c3ccccc3C2=O)c1	PI5P4K alpha inh -69
Nc1ccccc1/C=C/c1ccnc2ccccc12	none (no result: WRN helicase inh, Tb PGK inh, TDP1 inh, Tb PFK inh, PI5P4K alpha inh)
Cc1cc(O)c(C=O)c2c1C(=O)Oc1c(COC(=O)/C=C/C(=O)O)c(O)c(C(=O)O)c(C)c1O2	TDP1 inh 40µM (no result: FEN1 inhibitor, WRN helicase inh, Tb PGK inh, Tb PFK inh, PI5P4K alpha inh)
O=c1c(O[C@@H]2O[C@H](CO)[C@@H](O)[C@H](O)[C@H]2O)c(-c2ccc(O)c(O)c2)oc2cc(O)cc(O)c12	Tb PFK inh inconclusive (no result: FEN1 inhibitor, WRN helicase inh, Tb PGK inh, PI5P4K alpha inh)
CCOC(=O)c1sc(N2C(=O)C(O)=C(C(=O)c3ccco3)C2c2ccc([N+](=O)[O-])cc2)nc1C (centres undefined)	PI5P4K alpha inh -80 (no result: TDP1 inh, Tb PFK inh)

Bioassay records deposited in PubChem BioAssay by National Center for Advancing Translational Sciences (NCATS).
